Where “and” joins values, the source holds several entries; their conditions need not be identical. Identical values can stand only once. The whole screen tested about 340,000 compounds, of which about 6,200 (1.8%) were called active. Another 10% or so got no clear call; they are omitted. The call rests on the fitted dose curve; in most records, active means well fitted activation curve with a large enough effect; inconclusive means small, poorly fitted or top-dose-only effect; inactive means no such curve, though single readings can be large or run the other way. Many of the other results were omitted from the sample, so actives are more common in it than they were. Where a structure was tested more than once in an assay, its records may differ in their call.
assay: A quantitative high throughput screen for small molecules that induce DNA re-replication in SW480 colon adenocarcinoma cells.; further: nearly all actives have a fitted effect of over 55% in size; on re-replication activation: % of control where 0% means no effect; conditions: Hoechst DNA content imaging, 48 h; series mostly up to 46.1 µM; re-replication activation: at the top concentration
Source text: H Molecular Libraries Probe Production Network [MLPCN] NIH Chemical Genomics Center [NCGC] MLPCN Grant: Fast Track K99 CA136555 Assay Provider: Melvin DePamphilis, NICHD, NIH Assay Overview Eukaryotic cells normally restrict genome duplication to once per cell division. When this process is aberrant, DNA re-replication occurs when cells reinitiate DNA replication before the first round of replication is complete. DNA re-replication induces the DNA damage response, arrests cell proliferation, and triggers apoptosis. The cell cycle components cyclin A, Cdt-1, Cdc6 and geminin are critical regulators of this process and their misregulation results in DNA re-replication in normal and cancer cells. To identify compounds that induce re-replication in normal cells, an image-based assay was used to measure DNA content of nuclei, as detected by the fluorescent DNA binding dye, Hoechst. Cell nuclei were imaged by a fluorescence scanning plate imager and compounds that induce DNA re-replication were identified by the increase of nuclei with elevated fluorescence intensity
For screening, 250 cells in 5 uL/well were dispensed into black clear 1536-well plates (Aurora) using a solenoid-based dispenser. Following transfer of 23 nL compound or DMSO vehicle by a pin tool, the plates were incubated 48 hr at 37 C and 5% CO2. After addition of 1 uL/well Hoescht stain, the plates were incubated 40 min at 37 C, 5% CO2 and total intensity of fluorescent objects (nuclei) were enumerated by an Acumen Explorer Ex3 (TTP LabTech) fluorescence scanning plate imager (405 nm excitation, 500-530 nm emission). Keywords: NIH Roadmap, MLPCN, MLI, MLSMR, qHTS, NCGC, DNA replication, cancer
Potency means the concentration at half of the fitted maximal effect.

| SMILES | Potency | re-replication activation |
| --- | --- | --- |
| COc1cc(OC)cc(C(=O)NC(C(=O)N2CCC2)C(C)C)c1 (configuration not stated) |  | -7.72% (inactive) |
| C/C(=N\Nc1ccccc1)c1cccs1 |  | -8.99% (inactive) |
| CCOC(=O)CCCCCC(=O)Nc1ccc2c(c1)CC(=O)N([C@@H](C)CO)C[C@H](C)[C@@H](CN(C)Cc1ccccc1)O2 |  | -13.1% (inactive) |
| CN(C)S(=O)(=O)c1cc(C(=O)Nc2ccn(C)n2)c(Cl)cc1Cl |  | 3.79% (inactive) |
| CCN(CC)CCCC(C)n1c2nc(=O)[nH]c(=O)c-2nc2cc(Cl)ccc21 (configuration not stated) | 11.6 µM (active) |  |
| CCN1C[C@@H]2[C@@H]3C(=O)N(Cc4ccccc4)C(=O)[C@@H]3[C@](C)(C1=O)N2C(=O)c1ccc(C(C)(C)C)cc1 |  | -7.2% (inactive) |
| O=C1NCC(c2ccccc2)(c2ccccc2)C(=O)N1 |  | -2.48% (inactive) |
| CCOC(=O)[C@@H]1[C@H]2COc3ccc(Br)cc3[C@H]2N2C(=O)N(c3ccc(C)cc3)C(=O)[C@@]12C |  | -2.23% (inactive) |
| COCCN(CCOC)S(=O)(=O)c1ccc(/C(O)=C(\C#N)c2nc3ccccc3[nH]2)cc1 |  | 2.9% (inactive) |
| CC1(C)N=C(N)NC(Nc2ccc(Cl)cc2)=N1 |  | 1.78% (inactive) |
| COc1cccc(CC(=NO)c2cccc(OC)c2)c1 |  | 2.86% (inactive) |
| CCC1([N+](=O)[O-])COC(c2ccc(C(C)C)cc2)OC1 (configuration not stated) |  | -14.6% (inactive) |
| CCCN1C2CCCC1CC(NC(=O)NC13CC4CC(CC(C4)C1)C3)C2 (configuration not stated) |  | -6.15% (inactive) |
| COCC(C)n1c(SCc2ccc(C(=O)OC)o2)nc2ccccc2c1=O (configuration not stated) | 18.4 µM (active) |  |
| Cc1ccc(SCc2c(C(=O)N/N=C/c3cccnc3)nnn2-c2nonc2N)cc1 |  | -16.9% (inactive) |
| CC(C)(C)OC(=O)C[C@@H]1C/C=C\C[C@@H](CC(=O)N(CCO)Cc2ccccc2)C(=O)N[C@H](Cc2ccccc2)COC1=O |  | -1.83% (inactive) |
| OCC1(CO)CC2(C1)CC(CO)(CO)C2 |  | -2.65% (inactive) |
| O=C(CSc1ncn[nH]1)Nc1ccc(Br)cc1Br |  | 0.649% (inactive) |
| CCS(=O)(=O)Nc1ccc(C2=NN(S(=O)(=O)c3ccc(F)cc3)C(c3ccco3)C2)cc1 (configuration not stated) |  | -5.85% (inactive) |
| CC(NC(=O)C(=O)NN=C1CCC(C(C)(C)C)CC1)c1ccccc1 (configuration not stated) | 0.731 µM (active) |  |
| CC1CN(Cc2ccccc2)C(=S)NC1=O (configuration not stated) |  | -6.62% (inactive) |
| COc1ccc(Br)cc1/C=N/Nc1ccc(S(=O)(=O)Nc2ccccc2C(=O)O)cc1[N+](=O)[O-] |  | -2.84% (inactive) |
| COc1ccc(S(=O)(=O)N2C[C@H]3CON(C)[C@H]3C[C@H]2c2cccc(Br)c2)cc1 |  | -5.21% [at 9.22 µM] (inactive) |
| Oc1c(Cl)cc(Cl)c(Cl)c1Cc1c(O)c(Cl)cc(Cl)c1Cl | inactive and 16.4 µM (active) |  |

| SMILES | Potency | re-replication activation |
| --- | --- | --- |
| CCO[C@H]1OC(C(=O)NCc2ccccc2)=C[C@@H](c2coc3ccccc3c2=O)[C@@H]1CCCO |  | -2.42% (inactive) |
| C[n+]1cccc(C(=O)O)c1 |  | -9.96% (inactive) |
| CCCCN1CC(CO)Oc2cccc(F)c2S1(=O)=O (configuration not stated) |  | -13% (inactive) |
| Cn1c(=S)sc2ccc3ccccc3c21 |  | -4.54% (inactive) |
| O=C(CC1NCCNC1=O)Nc1ccc(Oc2ccccc2)cc1 (configuration not stated) |  | 6.95% (inactive) |
| Cc1cc(Nc2ccc(Cl)cc2)nc(N2CCOCC2)n1 |  | -110% (inactive) |
| O=S(=O)(NCC1CN(S(=O)(=O)c2ccc3c(c2)OCCO3)C1)c1c(F)cccc1F |  | -0.716% (inactive) |
| CCn1cc(CN2CCC(C(=O)Nc3cccc(-c4cccc(Cl)c4)c3)CC2)cn1 | 18.4 µM (active) |  |
| Cc1nc2ccccc2nc1N/N=C/c1ccc(O)cc1O | 1.64 µM (active) |  |
| COc1cc(/C=N/NC(=O)c2cc(-c3ccccc3C)nc3ccccc23)cc(OC)c1O |  | -14.1% (inactive) |
| O=C1CC(c2ccccc2)C(=O)N2C(=O)CC(c3ccccc3)C(=O)N12 (configuration not stated) |  | -19.3% (inactive) |
| Cc1ccc(S(=O)(=O)n2oc(=O)c(C3CCCCC3)c2N)cc1 |  | 0.714% (inactive) |
| c1ccc(-n2nnnc2NC2CCCCCC2)cc1 | 3.66 µM (active) |  |
| Cc1ccc(CN2CCC(n3nccc3NC(=O)CCCc3ccccc3)CC2)o1 |  | -0.682% (inactive) |
| Nc1ccc2c(c1)C(=Cc1cccnc1)c1ccccc1-2 |  | 2.27% (inactive) |
| COc1cccc(/C=N/Nc2ncc(C(F)(F)F)cc2Cl)c1O | 0.92 µM (active) |  |
| Cc1ccc(C(=O)O)c(NC=O)c1OCc1ccccc1 |  | -4.14% (inactive) |
| Cc1ccc(NC(=O)Cn2cnc3c(OCc4ccccc4)ncnc32)cc1C |  | 8.76% (inactive) |
| COc1cccc(C(=O)Nc2ccc(N3CCN(C(=O)c4ccco4)CC3)cc2)c1 | 18.4 µM (active) |  |
| Cc1cccc(N2O[C@H]3C=CC2CCCC3)n1 |  | 0.356% (inactive) |
| CN(C(=O)c1cccc(NC(=O)Cc2ccc([N+](=O)[O-])cc2)c1)C1CCC1 |  | -7.23% (inactive) |
| Cc1ccc(S(=O)(=O)NC2CCCCCC2)cc1 |  | 1.2% (inactive) |
| Cc1ccc(C(=O)CSc2ccccc2C(=O)O)cc1 |  | 1.14% (inactive) |
